{"source": "paper PMC5540273", "about": "(PLoS ONE, 2017);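 also: KINOMEscan kinase panel screen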", "data": [{"tested_on": "WNK1", "details": "concentration: 1 μM, replicates: in singlicate; n = 1", "units": {"%Inh": "%"}, "values": [{"compound": "O=C(Nc1cccc(-c2nn3ccccc3c2-c2ccnc(Nc3cccc(F)c3)n2)c1)c1c(F)ccc(F)c1Cl", "note": "[GSK357952]", "%Inh": 3}, {"compound": "c1ccc(-c2cnc3nccnn23)cc1", "note": "[AH20685]", "%Inh": 0}, {"compound": "CN(c1ccc(NC(=O)Nc2cc(C(F)(F)F)ccc2F)cc1)c1ccnc(Nc2ccc(S(N)(=O)=O)cc2)n1", "note": "[GW809893]", "%Inh": 6}, {"compound": "O=C(Nc1n[nH]c2cc(-c3ccoc3)ccc12)C1CC1", "note": "[SB-738481]", "%Inh": 0}, {"compound": "C[C@@H]1CC[C@@H](C(=O)Nc2ccccc2)CN1c1cc(-c2ccc3c(N)n[nH]c3c2)nc(N)n1", "note": "[GSK2286062]", "%Inh": 0}, {"compound": "O=C(Nc1cccc(-c2nn3ncccc3c2-c2ccnc(Nc3ccccc3)n2)c1)c1c(F)cccc1F", "note": "[GSK198271]", "%Inh": 2}, {"compound": "COc1cccc(NC(=O)NC2CCN(c3ccnc(Nc4cc(OC)c(OC)c(OC)c4)n3)C2)c1", "note": "(stereo not shown) [GSK1379763]", "%Inh": 8}, {"compound": "CN1CCN(CCCNc2nccc(-c3c(-c4ccc(F)cc4)nn4cc(C(F)(F)F)ccc34)n2)CC1", "note": "[GW621581]", "%Inh": 3}, {"compound": "Nc1n[nH]c2cnc(-c3ccccc3)cc12", "note": "[SB-642124]", "%Inh": 8}, {"compound": "Cc1occc1-c1ncc(OC[C@@H](N)Cc2c[nH]c3ccccc23)cc1-c1ccc2[nH]nc(C)c2c1.O=C(O)C(F)(F)F", "note": "[GSK682037]", "%Inh": 11}, {"compound": "Cl.NC(=O)c1cccc(Nc2nccc(Nc3ccc(Oc4c(Cl)cccc4Cl)c(Cl)c3)n2)c1", "note": "[GW659009]", "%Inh": 3}, {"compound": "CCCCc1nn2ncccc2c1-c1ccnc(Nc2ccc(N3CCN(C)CC3)cc2)n1", "note": "[GW684941]", "%Inh": 11}, {"compound": "CCc1ccc(-c2ccc3c(c2)-c2c(cnn2C)S(=O)(=O)N3C)cc1", "%Inh": 0}, {"compound": "c1ccc(-c2n[nH]cc2Nc2ccnc3ccccc23)nc1", "note": "[GW694077]", "%Inh": 0}, {"compound": "c1ccc(Oc2ccc(Nc3ccnc4cc(-c5ccc(CNCCN6CCOCC6)o5)ccc34)cc2)nc1", "note": "[GW567145]", "%Inh": 0}, {"compound": "Cn1cc(-c2[nH]c3cc(NC(=O)[C@H](N)C4CCCCC4)cc4c3c2C=NNC4=O)cn1", "%Inh": 0}, {"compound": "FC(F)(F)c1ccc(/C=C/c2cncnc2Nc2ccc3[nH]c(Cc4ccccc4)nc3c2)cc1", "note": "[GW709199]", "%Inh": 0}, {"compound": "COc1cc2c(cc1OCCN1CCNCC1)ncc1c3ccc(C#N)cc3[nH]c21", "%Inh": 12}, {"compound": "CC(=O)N1CCN(c2ccc(Nc3nccc(-c4sc(C(C)C)nc4-c4cccc(NS(=O)(=O)c5cccc(Cl)c5)c4)n3)cn2)CC1", "note": "[GSK1660437]", "%Inh": 2}, {"compound": "Cc1ccc(F)c(C(=O)Nc2cccc(-c3nn4ccccc4c3-c3ccnc(Nc4cccc(F)c4)n3)c2)c1F", "note": "[GSK361061]", "%Inh": 0}, {"compound": "Cc1cccc(NC(=O)Nc2ccc(Oc3ncnc4ccn(C)c34)cc2)c1", "%Inh": 0}, {"compound": "COc1cc(Nc2nccc(N3CCC(NC(=O)Nc4cccc(C(C)=O)c4)C3)n2)cc(OC)c1OC", "note": "(stereo not shown) [GSK1379753]", "%Inh": 0}, {"compound": "C[C@@H](Oc1cc(-n2cnc3cc(-c4ccnc(NCCS(C)(=O)=O)c4)ccc32)sc1C(N)=O)c1ccccc1Cl", "note": "[GSK907232]", "%Inh": 37}, {"compound": "COC(=O)Nc1nc2cc(Oc3ccc(NC(=O)Nc4cc(C(F)(F)F)ccc4F)cn3)ccc2[nH]1.Cl.Cl", "note": "[GW681170]", "%Inh": 6}, {"compound": "Nc1ncnc2c1nc(-c1ccccc1)n2-c1ccccc1", "note": "[SKF-97293]", "%Inh": 47}, {"compound": "NCCCC(NC(=O)c1cc(Br)c(-c2ccnc3[nH]ccc23)s1)c1ccccc1.O=C(O)C(F)(F)F.O=C(O)C(F)(F)F", "note": "(stereo not shown) [GSK1287544]", "%Inh": 30}, {"compound": "CSc1cccc2c(-c3ccncn3)c(-c3ccc(F)cc3)nn12", "note": "[GW514786]", "%Inh": 0}, {"compound": "CC(C)c1nc(-c2cccc(NS(=O)(=O)c3c(F)cccc3F)c2F)c(-c2ccnc(Nc3ccc(N4CCOCC4)nc3)n2)s1", "note": "[GSK2008607]", "%Inh": 3}, {"compound": "Cc1cccc(Nc2nc(N[C@H]3CCNC3)ncc2C(N)=O)c1.Cl", "note": "[GSK2197149]", "%Inh": 0}, {"compound": "Nc1ncc(-c2ccc3nccc(-c4ccncc4)c3c2)cc1S(=O)(=O)N1CCOCC1", "note": "[GSK1627798]", "%Inh": 0}, {"compound": "COc1ccc(CNC(=O)NC2CCN(c3ccnc(Nc4ccc(F)cc4)n3)CC2)cc1", "note": "[GSK1379788]", "%Inh": 0}, {"compound": "O=C(Nc1n[nH]c2nc(-c3ccc(O)cc3)ccc12)C1CC1", "note": "[SB-710363]", "%Inh": 32}, {"compound": "CC(C)(C)c1ccc2nccc(Nc3cccc(O)c3)c2c1", "note": "[GW856795]", "%Inh": 0}, {"compound": "COc1cc(Nc2nccc(-c3c(-c4cccc(NC(=O)c5c(F)cccc5F)c4)nn4ccccc34)n2)cc(OC)c1OC", "note": "[GSK323521]", "%Inh": 27}, {"compound": "O=c1[nH]cc(-c2ccc(N3CCOCC3)cc2)c2sc(-c3cn[nH]c3)cc12", "note": "[GSK2276055]", "%Inh": 7}, {"compound": "COc1cccc(-c2ccc3c(NC(=O)C4CC4)n[nH]c3n2)c1", "note": "[SB-710903]", "%Inh": 45}, {"compound": "Nc1ncc(-c2cccnc2)c2scc(-c3ccc4c(c3)CCN4C(=O)Cc3ccccc3)c12", "note": "[GSK683281]", "%Inh": 17}]}]}
